Laboratory results from PubChem BioAssay AID1159580 (chemical genetic matrix, 2015).
Values joined by “and” are separate entries in the source; they are usually repeats but may differ in a detail not shown here. Equal entries are not always repeated. The whole screen tested about 5,500 compounds, of which about 2,000 (36%) were called active. Not shown: some 18% with an inconclusive outcome. Rule as the data show it: active = normalized growth mostly below about 0.91 (no sharp cut-off); inconclusive = no clear call, values can overlap the other calls; inactive = mostly above about 0.92. This is one part of the list.

Test: chemical genetic growth profiling, strain panel (AID 1159580);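 also: tested at 20 µM; growth read once vehicle control cultures reached saturation at 30 °C; 1 = growth at the plate median or of vehicle wells; lower values mean less growth of the strain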
Details: S. cerevisiae deletion strains, growth OD

Measured: normalized growth

CCOc1ccc(Cc2nccc3cc(OCC)c(OCC)cc23)cc1OCC
inactive: locus YAL013W, strain DEP1, active compounds read low 0.976 | locus YAL021C, strain ccr4, active compounds read low 0.946 | locus YAL026C, strain drs2, active compounds read low 0.974 | locus YAL030W, strain snc1, active compounds read low 0.99 | locus YBL061C, strain skt5, active compounds read low 0.968 | locus YBR009C, strain hhf1, active compounds read low 0.975 | locus YBR021W, strain FUR4, active compounds read low 0.961 | locus YBR023C, strain chs3, active compounds read low 0.974 | locus YBR171W, strain sec66, active compounds read low 0.965 | locus YBR229C, strain ROT2, active compounds read low 0.969 | locus YBR231C, strain swc5, active compounds read low 0.998 | locus YBR279W, strain paf1, active compounds read low 0.989 | locus YCL011C, strain gbp2, active compounds read low 0.993 | locus YCL016C, strain dcc1, active compounds read low 0.981 | locus YCL029C, strain bik1, active compounds read low 0.952 | locus YCL069W, strain vba3, active compounds read low 0.99 | locus YCR088W, strain abp1, active compounds read low 0.969 | locus YDL005C, strain med2, active compounds read low 0.989 | locus YDL035C, strain GPR1, active compounds read low 0.956 | locus YDL040C, strain nat1, active compounds read low 0.976 | locus YDL074C, strain BRE1, active compounds read low 0.855 | locus YDL101C, strain DUN1, active compounds read low 0.956 | locus YDL134C, strain PPH21, active compounds read low 0.939 | locus YDL185W, strain tfp1, active compounds read low 0.994 | locus YDL192W, strain arf1, active compounds read low 0.958 | locus YDR001C, strain nth1, active compounds read low 0.977 | locus YDR069C, strain doa4, active compounds read low 0.982 | locus YDR101C, strain arx1, active compounds read low 0.967 | locus YDR137W, strain rgp1, active compounds read low 0.89 | locus YDR150W, strain NUM1, active compounds read low 0.994 | locus YDR159W, strain sac3, active compounds read low 0.892 | locus YDR162C, strain NBP2, active compounds read low 0.945 | locus YDR195W, strain ref2 1.05 | locus YDR297W, strain sur2, active compounds read low 0.976 | locus YDR318W, strain mcm21, active compounds read low 0.931 | locus YDR334W, strain swr1, active compounds read low 0.974 | locus YDR335W, strain msn5, active compounds read low 0.985 | locus YDR388W, active compounds read low 0.954 | locus YDR392W, strain spt3, active compounds read low 0.866 | locus YDR502C, strain sam2, active compounds read low 0.96 | locus YEL003W, strain gim4, active compounds read low 0.963 | locus YEL037C, strain rad23, active compounds read low 0.956 | locus YEL061C, strain CIN8 (second series), active compounds read low 0.959 | locus YEL061C, strain CIN8, active compounds read low 0.986 | locus YER015W, strain faa2, active compounds read low 0.965 | locus YER016W, strain bim1, active compounds read low 0.962 | locus YER110C, active compounds read low 0.968 | locus YER111C, strain swi4, active compounds read low 0.972 | locus YER155C, strain BEM2 (second series), active compounds read low 0.913 | locus YER155C, strain BEM2, active compounds read low 0.99 | locus YER167W, strain BCK2, active compounds read low 0.956 | locus YFR010W, strain ubp6, active compounds read low 0.97 | locus YGL078C, strain dbp3, active compounds read low 0.985 | locus YGL086W, strain mad1, active compounds read low 0.962 | locus YGL167C, strain pmr1, active compounds read low 0.969 | locus YGL173C, strain kem1, active compounds read low 0.966 | locus YGL227W, strain vid30, active compounds read low 0.998 | locus YGL240W, strain doc1, active compounds read low 0.962 | locus YGL248W, strain PDE1, active compounds read low 0.944 | locus YGL253W, strain hxk2, active compounds read low 0.986 | locus YGR078C, strain PAC10, active compounds read low 0.899 | locus YGR135W, strain pre9, active compounds read low 0.92 | locus YGR229C, strain SMI1, active compounds read low 0.91 | locus YGR252W, strain gcn5, active compounds read low 0.776 | locus YHR013C, strain ard1, active compounds read low 0.955 | locus YHR027C, strain rpn1, active compounds read low 0.983 | locus YHR030C, strain SLT2, active compounds read low 0.977 and 0.969 | locus YHR079C, strain IRE1 (second series), active compounds read low 0.954 | locus YHR079C, strain IRE1, active compounds read low 0.939 | locus YHR094C, strain hxt1, active compounds read low 0.977 | locus YHR129C, strain ARP1, active compounds read low 0.978 | locus YHR142W, strain chs7, active compounds read low 0.923 | locus YHR200W, strain rpn10, active compounds read low 0.948 | locus YIL066C, strain RNR3, active compounds read low 0.935 | locus YIL073C, strain SPO22, active compounds read low 0.962 | locus YIL125W, strain kgd1, active compounds read low 0.978 | locus YIR030C, strain dcg1, active compounds read low 0.971 | locus YJL092W, strain hpr5, active compounds read low 0.99 | locus YJL095W, strain BCK1 (second series), active compounds read low 0.968 | locus YJL095W, strain BCK1, active compounds read low 0.882 and 0.963 | locus YJL115W, strain asf1, active compounds read low 0.995 | locus YJL129C, strain trk1, active compounds read low 0.896 | locus YJL134W, strain LCB3, active compounds read low 0.985 | locus YJL154C, strain vps35, active compounds read low 0.973 | locus YJL164C, strain tpk1, active compounds read low 0.973 | locus YJL166W, strain qcr8, active compounds read low 0.967 | locus YJL168C, strain set2, active compounds read low 0.973 | locus YJL187C, strain SWE1 (second series), active compounds read low 0.912 | locus YJR043C, strain POL32, active compounds read low 0.943 | locus YJR066W, strain TOR1, active compounds read low 0.9
